Experimental data: PubChem BioAssay

Assay: small-molecule microarray binders of probe aWnt5a, primary screen, biochemical, biotinylated probe, 635/667 nm fluorescence (AID 1113);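 note: score merges 667 nm fluorescence intensity with signal-to-noise per printed feature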
Details: higher = more signal

SMILES | composite z-score
COC(=O)c1c(CC[C@@H](CO)NC(=O)N[C@@H](Cc2ccccc2)Cn2cc(C3(O)CCCCC3)nn2)oc(C(C)=O)c1C(=O)OC | -0.096
Cc1ccc(S[C@]2(C(=O)NCc3ccccc3)CC(=O)N(Cc3ccccc3Cl)[C@@H]2c2ccc(CO)cc2I)cc1 | -0.124
COCCOC(=O)N1C(=O)[C@@]2(c3cc(C#Cc4ccc(OC)cc4)ccc31)[C@H](C(=O)N1CCN(c3ncccn3)CC1)[C@H]1C(=O)O[C@H](c3ccccc3)[C@H](c3ccccc3)N1[C@@H]2c1ccc(O)cc1 | -0.207
CC(C)(C)OC(=O)CC[C@@]1(C(=O)NCCN2CCOCC2)N=C(c2ccc(OCCCO)cc2)O[C@@H]1c1ccccc1 | 0.0095
COCCOC(=O)N1C(=O)[C@@]2(c3cc(C#CC4(O)CCCCCC4)ccc31)[C@H](C(=O)N1CCCCCCC1)[C@H]1C(=O)O[C@H](c3ccccc3)[C@H](c3ccccc3)N1[C@@H]2c1ccccc1OCCO | 0.265
CC(C)c1ccc(NN2C(C(O)c3c(F)cccc3Cl)C=CC3C(=O)N(c4ccccc4)C(=O)C32)cc1 (stereo unspecified) | 0.136
O=C1OCC=C[C@H]2OC34C=CCN(c5ccc6ccccc6c5)C(=O)[C@H]3N(CCCO)C(=O)[C@@H]4[C@@H]12 (stereo partly specified) | -0.124
CCCCC(CC)C(O)C1C=CC2C(=O)N(c3ccccc3)C(=O)C2N1Nc1ccccc1 (stereo unspecified) | 0.173
O=C1C=CC(=O)[C@@H]2CC(COc3ccccc3)=C3[C@@H](CCc4ccccc4)OB(O)C[C@@H]3[C@H]12 | -0.0819
NC(=O)NCC#Cc1ccc2c(c1)[C@]1(C(=O)N2)[C@H](C(=O)NC[C@H](O)c2ccccc2)[C@H]2C(=O)O[C@H](c3ccccc3)[C@H](c3ccccc3)N2[C@@H]1c1ccc(O)cc1 | 0.551
COC(=O)[C@@]1(Cc2ccccc2)[C@H]2c3cc(C(=O)N(C)C)n(Cc4c(-c5ccccc5)noc4C)c3C[C@H]2CN1C(=O)c1ccccc1 | 0.204
[N-]=[N+]=Nc1ccccc1[C@H]1OC(c2ccc(OCCCO)cc2)=N[C@@]1(CCS(=O)(=O)c1ccccc1)C(=O)O | -0.131
COCCCNC(=O)[C@@]1(C)c2ccccc2C(=O)N(Cc2cc(C(F)(F)F)cc(C(F)(F)F)c2)[C@H]1c1ccc(CO)cc1 | -0.154
CC(C)(C)N1CC=CC23O[C@@H]4C=CCOC(=O)[C@@H]4[C@H]2C(=O)N(CCCCCO)[C@@H]3C1=O (stereo partly specified) | -0.169
CC(C)N1C(=O)c2ccccc2[C@@H](C(=O)NCCCN(C)C)[C@@H]1c1ccc(CO)cc1 | 0.026
COc1ccc(C(=O)Nc2cccc(CN3C(=O)[C@]4(O[C@H](CC(=O)N5CCC[C@H]5CO)[C@@H]([Si](C)(C)c5ccc(OC)cc5)[C@@H]4C)c4ccccc43)c2)cc1 | -0.0285
O=C(CS)NCCCCCCNC(=O)[C@@H]1C[C@@H]2C(=O)N3CCC[C@H]3C(=O)N2[C@@H]1c1ccc(O)cc1 | 0.0868
C=C[C@@H](COC(C)=O)N(Cc1ccccc1[N+](=O)[O-])S(=O)(=O)c1ccc(Br)cc1 | -0.0185

SMILES | composite z-score
COc1cc2c(cc1O)C(C)N(Cc1cccc(OC(F)(F)F)c1)CC2 (stereo unspecified) | -0.0445
CC(C)N1C(=O)C[C@@](C(=O)NCc2ccccc2)(c2ccc([N+](=O)[O-])cc2)[C@H]1c1ccc(CO)cc1 | -0.0894
CCCN1C(=O)[C@]2(COC(c3ccc(OCCCO)cc3)=N2)Cc2ccccc21 | -0.0462
COC(=O)C(CC#Cc1ccc2c(c1)[C@]1(C(=O)N2)[C@H](c2ccc(OCCO)cc2)N2[C@H](c3ccccc3)[C@H](c3ccccc3)OC(=O)[C@H]2[C@@H]1C(=O)NC[C@H](O)c1ccccc1)C(=O)OC | -0.0346
O=C1C2C=CC(C(O)c3ccc(B(O)O)cc3)N(Nc3ccccc3)C2C(=O)N1c1ccccc1 (stereo unspecified) | -0.0944
O=C1O[C@H](c2ccccc2)[C@H](c2ccccc2)N2[C@H]1[C@@H](C(=O)NC[C@H](O)c1ccccc1)[C@]1(C(=O)Nc3ccc(C#CCCO)cc31)[C@H]2c1ccc(O)cc1 | -0.202
O=C1O[C@@H](c2ccccc2)[C@@H](c2ccccc2)N2[C@@H](c3ccc(O)cc3)[C@]3(C(=O)Nc4ccc(C#CC5=CCCCC5)cc43)[C@@H](C(=O)O)[C@H]12 | -0.0077
CCOC(=O)C1=CCC(c2ccc(C#N)cc2)N(S(=O)(=O)c2ccc(C)cc2)C1 (stereo unspecified) | -0.117
CCN(CC)c1ccc(N2CC=CC34O[C@@H]5C=CCCOC(=O)C5[C@H]3C(=O)N(CCCCCO)[C@@H]4C2=O)cc1 (stereo partly specified) | -0.0721
COc1c(C)cc(-c2cc3c(c(-c4ccc(Oc5ccccc5)cc4)n2)[Si](C(C)C)(C(C)C)OC3)cc1C | -0.0721
CCOC(=O)C[C@H]1[C@H](OC(=O)c2ccc(-c3ccccc3)cc2)[C@@H](NC(=O)c2ccc3ccccc3c2)c2cc(OCCCO)ccc2N1C(=O)Cc1ccc(OC)cc1 | -0.001
CC(C)C(=C=CC[C@@H](O)c1ccccc1OCCO)C[C@@H](O)c1ccccn1 | -0.0751
CN(C)C(=O)[C@@]1(CCC(=O)OC(C)(C)C)N=C(c2ccc(OCCCO)cc2)O[C@H]1c1ccccc1 | 0.0733
C=CCN1C(=O)[C@]2(O[C@H](CCO)[C@@H]([Si](C)(C)c3ccc(OC)cc3)[C@@H]2C)c2cc(NC(=O)[C@H](C)O)ccc21 | -0.0799
Cc1ccc(S[C@]2(C(=O)NCCN3CCOCC3)CC(=O)N(Cc3cc(C(F)(F)F)cc(C(F)(F)F)c3)[C@@H]2c2ccc(CO)cc2I)cc1 | -0.176
CCOC(=O)C[C@H]1[C@H](OC(=O)c2ccc(C(=O)c3ccccc3)cc2)[C@@H](NC(=O)C2CCCCC2)c2cc(OCCCO)ccc2N1C(=O)c1ccccc1 | -0.0346
CC(C)(C)N1CC=CC23O[C@@H]4/C=C\CCCOC(=O)C4[C@H]2C(=O)N(CCO)[C@@H]3C1=O (stereo partly specified) | -0.18
CC1CC/C=C\[C@H]2OC34C=CCN(Cc5ccccc5)C(=O)[C@H]3N(CCCCCO)C(=O)[C@@H]4C2C(=O)O1 (stereo partly specified) | -0.0981
